Source: PubChem BioAssay (NCI)
Compounds without any hit were thinned out: in the full panel of roughly 79,000, 15% have a hit. Cut-off read from the data, not from the text of the source: active = growth inhibition above about 70%; inactive = the rest.

Assays:
[1] = NCI Yeast Anticancer Drug Screen. Data for the rad50 strain (AID 155);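 note: 0% = growth of vehicle-only cultures of the same strain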; conditions: S. cerevisiae rad50 strain growth inhibition; at 50.0 µM; stronger effect = higher value
In short: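 Genetically altered yeast (DNA repair pathway); compound treatment; growth inhibition vs vehicle ctrl.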

[2] = NCI Yeast Anticancer Drug Screen. Data for the mec2-1 strain (AID 157); conditions: S. cerevisiae mec2-1 strain, at 50.0 µM, stronger effect = higher value
In short: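 Using mec2-1 yeast: add compound, measure growth, express inhibition versus vehicle-treated cultures.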

[3] = NCI Yeast Anticancer Drug Screen. Data for the sgs1 mgt1 strain (AID 161);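 note: 0% = growth of cultures given vehicle only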; conditions: S. cerevisiae sgs1 mgt1 strain, at 50.0 µM, stronger effect = higher value
In short: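 This yeast growth screen uses a strain with defined DNA-repair lesions; compound-treated growth is compared with vehicle-treated growth.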

[4] = NCI Yeast Anticancer Drug Screen. Data for the cln2 rad14 strain (AID 165);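 note: 0% = growth equal to vehicle treated cultures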; conditions: S. cerevisiae cln2 rad14 strain, at 50.0 µM, stronger effect = higher value
In short: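 Yeast strain cln2 rad14, bearing defects in cell cycle control and DNA repair, serves as the test system; values reflect growth inhibition compared with vehicle.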

[5] = NCI Yeast Anticancer Drug Screen. Data for the bub3 strain (AID 167); conditions: S. cerevisiae bub3 mutant strain, at 50.0 µM, stronger effect = higher value
In short: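 Yeast carrying a defined mutation is treated with each compound, and growth is compared with that of vehicle-exposed cells to give inhibition.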

[6] = NCI Yeast Anticancer Drug Screen. Data for the mlh1 rad18 strain (AID 175); conditions: S. cerevisiae mlh1 rad18 strain growth inhibition; at 50.0 µM; stronger effect = higher value
In short: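 Steps: expose repair-defective yeast to compound; measure growth; express inhibition against vehicle-treated controls.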

Measured: growth inhibition

O=P(CCC(O)c1ccccc1)(c1ccccc1)c1ccccc1 (stereo not given)
inactive: [1] -7.45% | [2] 5.65% | [3] -0.65% | [4] 0.5% | [5] -9.6% | [6] 9.8%

CCOC(=O)/C(=C\c1ccc(N(C)C)cc1)S(=O)(=O)C(F)(F)C(F)(F)C(F)(F)C(F)(F)F
inactive: [1] 2% | [2] 9.6% | [3] 6.1% | [4] -9.7% | [5] 4.75% | [6] 15.2%

CC(C)C(O)C(C)N (stereo not given)
inactive: [1] 1.4% | [2] -5.9% | [3] 0.7% | [4] 4.9% | [5] 3.2% | [6] 3.5%

C=CCCCCCCCCC(=O)OC
inactive: [1] -11.8% | [2] -17.9% | [3] 10.2% | [4] -10.5% | [5] -5.1% | [6] -31.4%

C=CCNC(=S)N/C=C\c1c(C(=O)O)cc([N+](=O)[O-])cc1[N+](=O)[O-]
inactive: [1] -7.85% | [2] -24.1% | [3] -31.2% | [4] -23.2% | [5] 3.2% | [6] 5.6%

CCSc1[nH]c2nc[nH]c(=O)c2c1C#N
inactive: [1] -8.1% | [2] 21.2% | [3] -32.5% | [4] -17.8% | [5] 0.45% | [6] -8.4%

Cc1c(C)c(Cl)c(C)c(C(Cl)(Cl)Cl)c1C
inactive: [1] 0.85% | [2] -1.3% | [3] 2.05% | [4] 12.2% | [5] -0.65% | [6] -6.25%

C/C=C/Cc1ccc(O)cc1
inactive: [1] 4.9% | [2] -6% | [3] -1% | [4] -25.4% | [5] -1.4% | [6] -1.05%

CCOC(=O)c1ccc(NC(=O)Oc2ccc(SC)cc2)cc1
inactive: [1] 8.2% | [2] -5.25% | [3] 0.4% | [4] 8.95% | [5] 23.4% | [6] 6.9%

CC(C)COC1CN=NN1/C=C1\CCOC1=O (stereo not given)
inactive: [1] -4.2% | [2] 10.4% | [3] 14.3% | [4] -6.65% | [5] 24.2% | [6] -3%

Cc1cc2c(cc1C)NC(C)CC(=O)N2 (stereo not given)
inactive: [1] 5.8% | [2] -13.1% | [3] 4.2% | [4] 14.1% | [5] -0.2% | [6] 21.7%

O=C1/C(=C/c2ccc(O)cc2)CCC1CNc1ccc(Cl)cc1 (stereo not given)
inactive: [1] 14.8% | [2] 12.6% | [3] -2.6% | [4] 18.1% | [5] 5.55% | [6] 39.9%

O=c1c2cc(S(=O)(=O)Nc3c(Cl)cccc3Cl)ccc2ncn1NS(=O)(=O)c1ccc2ccccc2c1
inactive: [1] -21.8% | [2] -8.6% | [3] -12.4% | [4] 10.4% | [5] -7.9% | [6] -3.75%

CN(C)C=Nc1cccc2cnccc12
inactive: [1] 24.7% | [2] 3.4% | [3] 14.5% | [4] 21.2% | [5] 13.1% | [6] -16.7%

CC(C)(C)OC(=O)NC1CC=CCC1NC(=O)OC(C)(C)C (stereo not given)
inactive: [1] -52.7% | [2] -11.6% | [3] -16.6% | [4] -19.6% | [5] -17.8% | [6] -29.1%

CC1=NN(C(=O)CC(=O)Nc2cccc(Cl)c2)C(=O)C1N=Nc1ccc(S(=O)(=O)c2ccc(N=NC3C(=O)N(C(=O)CC(=O)Nc4cccc(Cl)c4)N=C3C)cc2)cc1 (stereo not given)
inactive: [1] 36.5% | [2] 15.2% | [3] 23.4% | [4] -1.9% | [5] -25.4% | [6] 22.4%

COc1cc(C(=O)NC(=S)NC2CCCCCCCCCCC2)cc(OC)c1OC
inactive: [1] 8.1% | [2] -15.3% | [3] 7.25% | [4] 1.65% | [5] 6.05% | [6] 4.6%

CC(=O)C1C(=O)C(=O)N(c2ccc(Br)cc2)C1=O (stereo not given)
inactive: [1] -33.5% | [2] -12.6% | [3] -14.3% | [4] -9.8% | [5] -24.4% | [6] -38%

Cc1cc(/C=N/N2CCN(/N=C/c3cc(C)n(-c4ccccc4)c3C)CC2)c(C)n1-c1ccccc1
inactive: [1] 2.5% | [2] -9.15% | [3] -2.7% | [4] -27.9% | [5] -2.95% | [6] -13.6%

CCCC1OC(c2ccc(OC)cc2)OCC1CC (stereo not given)
inactive: [1] 2.65% | [2] 0.95% | [3] -0.3% | [4] -16.4% | [5] 30.9% | [6] -0.75%
